CCHFV vOTU inh = CCHFV vOTU protease inhibitors, primary screen, biochemical, Pep-AMC substrate, fluorescence; AID 651958, 2012; 370,000 compounds, 0.55% hits; inhibition, % at 11.5 µM; Crimean-Congo hemorrhagic fever virus L polyprotein viral ovarian tumor (vOTU) protease …; in the data active = inhibition above about 30%
SARS 3CLpro inh = SARS-CoV 3CLpro protease inhibitors, primary screen, biochemical, quenched FRET | recombinant SARS-CoV 3CLpro, quenched FRET peptide cleavage | Replicase polyprotein 1ab (Severe acute respiratory syndrome coronavirus), P0C6X7 | 290,000 compounds, 0.14% hits | AID 1706, 2009 | inhibition, % at 6 µM; in the data active = inhibition above about 12%
PrPC surface inh = inhibitors of human cell surface prion protein PrPC, primary screen, cell-based, TR-FRET | Major prion protein (Homo sapiens), P04156 | TR-FRET read-out | inhibition, % at 13.8 µM | 370,000 compounds, 0.43% hits; in the data active = inhibition above about 24%
PrP UTR inh = inhibition of PrP 5' UTR reporter expression | cell-based PrP 5' UTR mRNA reporter, plate reader | inhibition, % (concentration not given with the values) | 340,000 compounds, 0.35% hits; in the data active = inhibition above about 52%
PrPC confirm = confirmation of inhibitors of cell surface human prion protein, confirmation, cell-based, TR-FRET; shares compounds with PrPC surface inh; cell surface PrPC level; inhibition, % at 13.8 µM; 1,500 compounds, 65% hits; AID 743200, 2013; in the data active = inhibition above about 25%
LD9 tox = cytotoxicity in LD9 cells, cytotoxicity control for cell surface PrPc inhibitor project, cell-based, luminescence, high throughput; inhibition, % at 13.8 µM; 1,500 compounds, 29% hits; luminescence viability; shares compounds with PrPC surface inh; AID 743201, 2013; in the data active = inhibition above about 9.5%
Numbers stand for hits; ! = not confirmed by another sample. The list is not random: actives were taken first. Their share in the collection is about 1.3%.

What do the screens show for `Cc1cc2ccccc2n1CCNC(=O)c1ccc(S(=O)(=O)N2CCOCC2)cc1`?
CCHFV vOTU inh: inactive; SARS 3CLpro inh: inactive; PrPC surface inh: 26.6; PrP UTR inh: inactive; PrPC confirm: inactive; LD9 tox: inactive

Results for Cc1cc2ccccc2n1CCNC(=O)C(C)(C)C ?
CCHFV vOTU inh: inactive; PrPC surface inh: 38.7; PrP UTR inh: inactive; PrPC confirm: inactive; LD9 tox: inactive

Results for COC(=O)Cc1c(C)c2ccc(OCC(=O)N3CCCC3)c(C)c2oc1=O ?
CCHFV vOTU inh: inactive; SARS 3CLpro inh: inactive; PrPC surface inh: 27.6; PrP UTR inh: inactive; PrPC confirm: 27.6; LD9 tox: inactive

Results for COc1ccc(-c2nc3ccc(Br)cn3c2Cc2cccc(F)c2)cc1OC ?
CCHFV vOTU inh: inactive; PrPC surface inh: 35.6; PrPC confirm: 65.2; LD9 tox: inactive

Results for CCCOc1c(OC)cccc1C1CC(=O)Nc2cc3c(cc21)OCCO3 (stereo unspecified) ?
CCHFV vOTU inh: inactive; SARS 3CLpro inh: inactive; PrPC surface inh: inactive; PrP UTR inh: inactive

How did COc1ccccc1N(CC(=O)Nc1cccc(C(F)(F)F)c1)S(C)(=O)=O do in these assays?
CCHFV vOTU inh: inactive; SARS 3CLpro inh: inactive; PrPC surface inh: inactive; PrP UTR inh: inactive

What do the screens show for `COc1ccc(N(C(C)C(=O)N2CCCC2)S(C)(=O)=O)cc1` (stereo unspecified)?
CCHFV vOTU inh: inactive; SARS 3CLpro inh: inactive; PrPC surface inh: 49.7; PrP UTR inh: inactive; PrPC confirm: inactive; LD9 tox: inactive

Results for Nc1nonc1-n1nnc(C(=O)N/N=C/c2cccc(F)c2)c1CN1CCCCCC1 ?
CCHFV vOTU inh: inactive; PrPC surface inh: inactive; PrP UTR inh: inactive

How did O=C(CN(c1ccccc1)S(=O)(=O)c1ccccc1)N1CCN(Cc2ccc3c(c2)OCO3)CC1 do in these assays?
CCHFV vOTU inh: inactive; SARS 3CLpro inh: inactive; PrPC surface inh: inactive; PrP UTR inh: inactive

What do the screens show for `Cn1c(SCc2nc3cc(C(=O)O)ccc3c(=O)[nH]2)nnc1C(F)(F)F`?
CCHFV vOTU inh: inactive; SARS 3CLpro inh: inactive; PrPC surface inh: inactive; PrP UTR inh: inactive

Results for Clc1cccc(Cc2c(-c3ccco3)nc3ccc(Br)cn23)c1 ?
CCHFV vOTU inh: inactive; PrPC surface inh: 42.4; PrPC confirm: 51.3; LD9 tox: inactive

What do the screens show for `COC(=O)Cc1c(C)c2ccc(OCC(=O)N3CCC(C)CC3)c(C)c2oc1=O`?
CCHFV vOTU inh: inactive; SARS 3CLpro inh: inactive; PrPC surface inh: 28.1; PrP UTR inh: inactive; PrPC confirm: 40.5; LD9 tox: inactive

How did CC(C)c1ccccc1-n1c(SCC(=O)N2CCc3ccccc3C2)nc2ccccc2c1=O do in these assays?
CCHFV vOTU inh: inactive; SARS 3CLpro inh: inactive; PrPC surface inh: 33.9; PrP UTR inh: inactive; PrPC confirm: 36.3; LD9 tox: 35.0

Results for CCCCCCSc1ccc(-c2nc3ccc(Cl)cn3c2NCCCC)cc1OC ?
CCHFV vOTU inh: inactive; PrPC surface inh: 33.4!; PrP UTR inh: inactive; PrPC confirm: inactive; LD9 tox: inactive

What do the screens show for `N#Cc1cccc(C(c2nnnn2C2CCCC2)N2CCCCCC2)c1` (stereo unspecified)?
CCHFV vOTU inh: inactive; SARS 3CLpro inh: inactive; PrPC surface inh: 41.1; PrP UTR inh: inactive; PrPC confirm: inactive; LD9 tox: inactive

What do the screens show for `Cc1cc(C)c(S(C)(=O)=O)c(Sc2ccc(Cl)cc2)n1`?
CCHFV vOTU inh: inactive; SARS 3CLpro inh: inactive; PrPC surface inh: inactive; PrP UTR inh: inactive

Results for Cc1cc2ccccc2n1CCNC(=O)Cc1cccc2ccccc12 ?
CCHFV vOTU inh: inactive; SARS 3CLpro inh: inactive; PrPC surface inh: 41.4; PrP UTR inh: inactive; PrPC confirm: inactive; LD9 tox: inactive

How did Cc1c(C#N)c(N)c(C(=O)c2ccccc2)n1Cc1ccccc1 do in these assays?
CCHFV vOTU inh: inactive; SARS 3CLpro inh: inactive; PrPC surface inh: inactive; PrP UTR inh: inactive

Results for COc1ccc2c(Cl)c(C(N)=O)sc2c1 ?
CCHFV vOTU inh: inactive; SARS 3CLpro inh: inactive; PrPC surface inh: 78.6; PrP UTR inh: inactive; PrPC confirm: 99.5; LD9 tox: inactive

How did CCOC(=O)c1c(C)oc2c1c(CN1CCN(C(=O)OCC)CC1)c(O)c1ccccc12 do in these assays?
CCHFV vOTU inh: inactive; SARS 3CLpro inh: inactive; PrPC surface inh: inactive; PrP UTR inh: inactive

Results for Cc1cc2ccccc2n1CCNC(=O)COc1ccccc1 ?
CCHFV vOTU inh: inactive; PrPC surface inh: 41.9; PrP UTR inh: inactive; PrPC confirm: 36.6; LD9 tox: inactive

How did CCCNC(=O)c1nnsc1S(=O)c1ccc(Cl)cc1 (stereo unspecified) do in these assays?
CCHFV vOTU inh: inactive; SARS 3CLpro inh: inactive; PrPC surface inh: 90.9; PrP UTR inh: inactive; PrPC confirm: inactive; LD9 tox: 95.2

Results for CN(C)c1ccc(/C=C(\NC(=O)c2ccccc2)C(=O)N/N=C/c2ccc(C(=O)O)cc2)cc1 ?
CCHFV vOTU inh: inactive; SARS 3CLpro inh: inactive; PrPC surface inh: inactive; PrP UTR inh: inactive

Results for Cc1nc2ccc(Br)cc2c2c1CC(CO)O2 (stereo unspecified) ?
CCHFV vOTU inh: inactive; SARS 3CLpro inh: inactive; PrPC surface inh: 29.1; PrP UTR inh: inactive; PrPC confirm: 34.6; LD9 tox: inactive

Results for Cc1ccccc1C(=O)NNc1ccc(-c2csnn2)cc1 ?
CCHFV vOTU inh: inactive; SARS 3CLpro inh: inactive; PrPC surface inh: 24.6; PrP UTR inh: inactive; PrPC confirm: inactive; LD9 tox: inactive

What do the screens show for `Brc1ccc2nc(-c3ccco3)c(Cc3ccccc3)n2c1`?
CCHFV vOTU inh: inactive; PrPC surface inh: 37.1; PrPC confirm: 66.3; LD9 tox: inactive

Results for COc1ccc(CCNC(=O)CCC(=O)Nc2ccccc2[N+](=O)[O-])cc1OC ?
CCHFV vOTU inh: inactive; SARS 3CLpro inh: inactive; PrPC surface inh: inactive; PrP UTR inh: inactive

How did CC(Oc1cccc(Cl)c1)C(=O)NNC(=O)c1cccnc1 (stereo unspecified) do in these assays?
CCHFV vOTU inh: inactive; PrPC surface inh: inactive; PrP UTR inh: inactive

What do the screens show for `O=C(CN1CCCCC1)N1CCN(c2ccccc2)CC1`?
CCHFV vOTU inh: inactive; SARS 3CLpro inh: inactive; PrPC surface inh: inactive; PrP UTR inh: inactive

How did CCN(c1ccc(OC)cc1)S(=O)(=O)c1cc(-c2cc(C)no2)ccc1C(C)C do in these assays?
CCHFV vOTU inh: inactive; SARS 3CLpro inh: inactive; PrPC surface inh: inactive; PrP UTR inh: inactive

How did COc1ccc(C(=O)CC(=O)c2ccc(F)cc2)cc1 do in these assays?
CCHFV vOTU inh: inactive; PrPC surface inh: inactive

How did S=C(NCc1ccccn1)Nc1cccc(Cl)c1 do in these assays?
CCHFV vOTU inh: inactive; SARS 3CLpro inh: inactive; PrPC surface inh: inactive; PrP UTR inh: inactive

Results for CN(C(=O)c1ccc(NC(=O)Cc2ccc(NC(=O)C3CCCN(C(=O)C4CCCCC4)C3)cc2)cc1)C1CCCC1 (stereo unspecified) ?
CCHFV vOTU inh: inactive; PrPC surface inh: inactive; PrP UTR inh: inactive

Results for O=C1C(=O)N(CCCn2ccnc2)C(c2cccc(Br)c2)/C1=C(\O)c1ccc2c(c1)OCCO2 (stereo unspecified) ?
CCHFV vOTU inh: inactive; SARS 3CLpro inh: inactive; PrPC surface inh: 29.6; PrP UTR inh: inactive; PrPC confirm: 42.8; LD9 tox: inactive

Bioassay records deposited in PubChem by several laboratories.
